Results reported in paper PMC5540273 (PLoS ONE, 2017).

What was measured:
Settings in all cases: concentration: 1 μM, replicates: in singlicate; n = 1
AAK1 = tested on: AAK1
ABL1-nonphosphorylated = tested on: ABL1-nonphosphorylated
ABL1-phosphorylated = tested on: ABL1-phosphorylated
ABL2 = tested on: ABL2
ACVR1B = tested on: ACVR1B
ACVR1 = tested on: ACVR1
ACVR2A = tested on: ACVR2A
ACVR2B = tested on: ACVR2B
ACVRL1 = tested on: ACVRL1
ADCK3 = tested on: T1, ADCK3
T1 construct: gene CABC1

ADCK4 = tested on: ADCK4
AKT1 = tested on: AKT1
AKT2 = tested on: AKT2
AKT3 = tested on: AKT3
ALK = tested on: ALK
AMPK-alpha1 = tested on: T2, AMPK-alpha1
T2 construct: gene PRKAA1
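Note: KINOMEscan kinase panel screen.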

Compound | %Inh (AAK1) [%] | %Inh (ABL1-nonphosphorylated) [%] | %Inh (ABL1-phosphorylated) [%] | %Inh (ABL2) [%] | %Inh (ACVR1B) [%] | %Inh (ACVR1) [%] | %Inh (ACVR2A) [%] | %Inh (ACVR2B) [%] | %Inh (ACVRL1) [%] | %Inh (ADCK3) [%] | %Inh (ADCK4) [%] | %Inh (AKT1) [%] | %Inh (AKT2) [%] | %Inh (AKT3) [%] | %Inh (ALK) [%] | %Inh (AMPK-alpha1) [%]
C[C@@H](Oc1cc(-n2cnc3ccc(NC(=O)NC(C)(C)C)cc32)sc1C(N)=O)c1ccccc1Cl [GSK346294] | 15 | 0 | 0 | 9 | 0 | 0 | 0 | 17 | 1 | 37 | 31 | 0 | 3 | 0 | 0 | 6
Cl.Oc1cccc(Nc2ccnc3cc(-c4ccncc4)ccc23)c1 [GW494601] | 42 | 100 | 99.9 | 99.4 | 67 | 99.8 | 97.2 | 95 | 81 | 1 | 68 | 0 | 0 | 0 | 47 | 0
O=c1cc(N2CCOCC2)nc2n(Cc3cccc(C(F)(F)F)c3)ccn12 [GSK2297543] | 0 | 0 | 0 | 3 | 0 | 5 | 0 | 0 | 0 | 21 | 16 | 0 | 0 | 15 | 0 | 4
Fc1ccc(-c2ncn(CCCN3CCOCC3)c2-c2ccccn2)cc1 [SB-211742] | 0 | 39 | 12 | 7 | 1 | 0 | 0 | 19 | 0 | 3 | 6 | 15 | 4 | 0 | 19 | 10
Cn1ccc2ncnc(Oc3ccc(NC(=O)Nc4ccncc4)c(Cl)c3)c21 | 0 | 31 | 3 | 0 | 23 | 0 | 0 | 0 | 4 | 0 | 0 | 9 | 14 | 0 | 0 | 0
Cl.Nc1ncnc2occ(-c3ccc(NC(=O)Nc4cc(C(F)(F)F)ccc4F)cc3)c12 [SB-707548] | 0 | 99.1 | 50 | 81 | 0 | 1 | 81 | 2 | 0 | 10 | 28 | 0 | 0 | 0 | 75 | 5
Cc1cn2c(=O)cc(N3CCOCC3)nc2n1Cc1cccc(Cl)c1Cl [GSK2334006] | 14 | 73 | 63 | 41 | 9 | 18 | 8 | 23 | 0 | 7 | 17 | 0 | 26 | 26 | 6 | 29
CCCCCc1nc2c(N)ncnc2n1CCCCC [SKF-97255] | 6 | 31 | 30 | 0 | 26 | 0 | 0 | 0 | 13 | 1 | 0 | 0 | 0 | 0 | 0 | 3
Cc1ccc(NC(=O)c2ccnc(N3CCN(C)CC3)c2)cc1-c1ccc(C(=O)NCC2CC2)cc1 [GW775604] | 0 | 45 | 0 | 0 | 0 | 0 | 16 | 0 | 0 | 1 | 0 | 0 | 0 | 6 | 0 | 0
O=C(NCCNc1ccnc(Nc2ccc(F)cc2)n1)Nc1ccccc1F [GSK1379880] | 0 | 0 | 0 | 24 | 0 | 0 | 0 | 0 | 0 | 0 | 19 | 0 | 0 | 0 | 25 | 0
NS(=O)(=O)c1cccc(-c2ccc3nccc(-c4cccc(S(N)(=O)=O)c4)c3c2)c1 [GW867253] | 27 | 36 | 15 | 0 | 0 | 0 | 0 | 0 | 0 | 0 | 10 | 2 | 0 | 10 | 0 | 0
